In all, about 85,000 compounds went through this assay and about 5,100 (6%) were called active.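 Rule for the calls: active = viability at or below 40%; inactive = viability above 40%.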 The full list was thinned out, with actives kept by preference.

The nature of this assay: H69AR cell viability reduction – human, 86K library, primary screen (AID 598).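 Note: multidrug resistant small cell line overexpressing MRP-1 efflux transporter; 100% = mean luminescence of untreated control wells.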 Particulars: H69AR lung tumor viability, ATP luminescence, 72 h; at 10 µM; stronger effect = lower value.
For the molecule `Cc1ccc(-c2noc(CC(c3ccccc3)c3ccccc3)n2)cc1`, the viability is 97.1% (inactive). For `CCOC(=O)c1c(C)oc2cc(Br)c(OCC(N)=O)cc12` the value was 80.2% (inactive); for `CC(=O)NC1=NN(C(C)=O)C(C)(c2ccc(Cl)s2)S1` (configuration not stated), 17.3% (active). `COc1cccc(-c2nn(C)c3sc(C(=O)N4CCN(c5ccccc5)CC4)cc23)c1`: the viability is 70.9% (inactive). Consider `CC1(C)OC(=O)N2CCc3ccccc3C21C` (configuration not stated), for which the viability was 91.6% (inactive). As to `COc1cccc2cc(C(C)N(CCCN3CCOCC3)C(=O)Nc3ccc(Cl)cc3)oc12` (configuration not stated), the viability is 31.7% (active). Turning to `O=C(OCc1ccccc1F)c1ccc2c(c1)OCCO2`, the viability is 91.2% (inactive).

`CCn1nnnc1SCC(=O)c1ccc(C)cc1C`: the viability is 101% (inactive). Then `COc1ccc(C)cc1NC(=O)CCS(=O)(=O)c1cccc2nonc12`, with 89% (inactive); and `CCOc1ccc(C(=O)NC2CCN(C(=O)Nc3ccccc3OC)CC2)cc1`, with 79% (inactive); and `Clc1ccc(COn2c(-c3ccc(Cl)cc3Cl)nc3ncccc32)cc1`, with 56.5% (inactive). Then `Cc1ccc(-n2c(CNc3ccc(F)cc3)nnc2SCC(=O)N2CCOCC2)cc1`, with 92% (inactive). Regarding `C=C(C)COc1ccc(-c2n[nH]c(C)c2-c2ccccc2)c(O)c1`, the viability is 95.5% (inactive). Take `COC(=O)c1sccc1-n1cccc1C(=O)C(=O)N1CCCCC1`: the viability is 95.1% (inactive). In the case of `CCOC(=O)CSc1nnc(-c2ccncc2)o1`, the viability is 95.7% (inactive). Turning to `CCOC(=O)c1cc2n(c1C)-c1ccccc1C2=O`, the viability is 90.3% (inactive).

Consider `CCOc1ccc(Cn2nnc(C(=O)Nc3ccc(OC)cc3OC)c2N)cc1`, for which the viability is 76.9% (inactive). In the case of `CCCC(=O)N1c2ccccc2NC2=C(C(=O)CCC2)C1c1ccc(F)cc1` (configuration not stated), the viability was 92.9% (inactive). Consider `O=S(=O)(NC1CCCCC1)c1ccc(F)c2ccccc12`, for which the viability was 86.6% (inactive). Regarding `N=c1n(Cc2ccc(Cl)cc2)c2ccccc2n1CC(O)c1ccco1` (configuration not stated), the viability is 14.7% (active). As to `Cc1cccc(-n2ncc3c(N4CCc5ccccc54)ncnc32)c1`, the viability is 33.3% (active). For `CCCC(=O)Nc1ccc(C(=O)NCCCn2ccnc2)cc1`, the viability was 15.8% (active). `O=C(N/N=C/c1ccc(O)cc1)/C(=C/c1ccc([N+](=O)[O-])cc1)NC(=O)c1ccccc1`: the viability is 88.2% (inactive). Turning to `c1ccc(-n2ncc3c2ncn2c(C4CCCCC4)nnc32)cc1`, the viability was 105% (inactive). Take `COc1ccc2nc(SCC(=O)Nc3c(C)cc(C)cc3C)[nH]c2c1`: the viability was 71.7% (inactive). Then `OCCCN1c2ccccc2Nc2nnc(-c3ccccc3)cc21`, with 39.4% (active); and `OC(COc1ccc2c(c1)CCC2)CN1CCN(c2cccc(Cl)c2)CC1` (configuration not stated), with 75% (inactive).

For the origin of these results see PubChem BioAssay AID598 (SRMLSC, 2007).
